Source: PubChem BioAssay
A selection: hits, their analogues and other compounds. The true share with any hit is near 10%.
G9a block = G9a (human) methyltransferase inhibition; Q96KQ7; G9a H3K9 monomethylation, AlphaScreen, 2 h; Potency, µM (top dose mostly 102 µM), hits mostly inhibitors; actives 8.8% (n = 350,000); note: nearly all actives have a fitted effect of over 75% in size
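Enzyme 20 nM + cpd, 15 min RT; add b-H3K9 pep 500 nM / SAM 20 uM; 2 h RT; anti-H3K9me1 Ab 0.5 ug/mL + SA donor / anti-rabbit acceptor beads 20 ug/mL each, 10 min; AlphaScreen read.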
HP1b chromo inh = HP1-beta chromodomain-methylated histone interaction inhibition; P83916; AlphaScreen HP1-beta / biotin-H3K9me3 peptide binding; Potency, µM (highest dose often 114 µM), most hits filed as inhibitors; actives 0.56% (n = 390,000); note: nearly all actives have a fitted effect of over 70% in size
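AlphaScreen: HP1-beta (50 nM) preformed 30 min with biotin-H3(1-18)K9me3 peptide (50 nM) in PBS pH 7.4, 0.01% Tween-20. Compound added for 30 min at RT, then streptavidin donor/nickel chelate acceptor beads (10 ug/mL) for 30 min.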
JMJD2A Tudor inh = blocks the human JMJD2A Tudor domain; O75164; AlphaScreen JMJD2A-Tudor / H3K4me3 peptide binding; Potency, µM (top dose mostly 114 µM), hits mostly inhibitors; actives 4.4% (n = 390,000); note: nearly all actives have a fitted effect of over 50% in size
Target sequence (O75164 whole entry, looked up, the tested form may be a part): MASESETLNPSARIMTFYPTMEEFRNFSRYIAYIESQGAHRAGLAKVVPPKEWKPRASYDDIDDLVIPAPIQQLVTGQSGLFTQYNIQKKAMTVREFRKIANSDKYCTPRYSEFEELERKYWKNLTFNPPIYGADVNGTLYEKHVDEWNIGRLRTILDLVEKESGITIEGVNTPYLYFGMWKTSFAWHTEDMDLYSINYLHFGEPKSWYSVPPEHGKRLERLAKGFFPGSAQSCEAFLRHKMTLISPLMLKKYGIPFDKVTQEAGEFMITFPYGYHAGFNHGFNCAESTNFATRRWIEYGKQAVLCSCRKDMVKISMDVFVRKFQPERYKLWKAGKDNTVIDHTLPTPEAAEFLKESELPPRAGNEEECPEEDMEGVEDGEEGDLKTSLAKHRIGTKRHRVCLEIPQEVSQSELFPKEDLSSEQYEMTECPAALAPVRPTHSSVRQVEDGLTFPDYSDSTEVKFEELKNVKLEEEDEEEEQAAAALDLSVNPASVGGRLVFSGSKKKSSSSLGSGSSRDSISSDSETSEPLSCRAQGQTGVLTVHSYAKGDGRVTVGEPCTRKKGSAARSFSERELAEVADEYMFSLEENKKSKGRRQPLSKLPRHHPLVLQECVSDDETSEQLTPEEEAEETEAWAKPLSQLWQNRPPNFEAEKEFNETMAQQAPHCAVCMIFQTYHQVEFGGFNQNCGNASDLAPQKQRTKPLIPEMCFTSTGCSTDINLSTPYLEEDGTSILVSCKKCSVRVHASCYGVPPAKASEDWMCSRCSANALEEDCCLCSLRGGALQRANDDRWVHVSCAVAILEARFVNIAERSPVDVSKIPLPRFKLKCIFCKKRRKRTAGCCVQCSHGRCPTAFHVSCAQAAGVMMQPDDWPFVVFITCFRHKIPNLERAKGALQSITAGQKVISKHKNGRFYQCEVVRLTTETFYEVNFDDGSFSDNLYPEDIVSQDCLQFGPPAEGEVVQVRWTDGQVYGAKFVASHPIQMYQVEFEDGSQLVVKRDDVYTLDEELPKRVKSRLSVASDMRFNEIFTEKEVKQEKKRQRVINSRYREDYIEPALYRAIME
GLS inhibitor = inhibitors of human glutaminase (GLS). actives 0.21% (n = 410,000). Potency, µM (top dose mostly 45.5 µM), actives largely listed as inhibitors. O94925. GLS enzymatic activity, qHTS titration
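Compounds were pin-transferred onto hKGA, after which L-glutamine (1 mM solution) and a detection mix of glutamate oxidase, HRP and Amplex Red were added. Initial and 30 min RT fluorescence reads were collected.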
BAZ2B block = BAZ2B (human) inhibition. Q9UIF8. AlphaScreen BAZ2B-H3K14Ac peptide displacement. Potency, µM (series often up to 114 µM), hits mostly inhibitors. actives 4.4% (n = 360,000). AID 504333; note: nearly all actives have a fitted effect of over 60% in size
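In this displacement format the biotinylated H3(5-23) peptide acetylated at Lys14 serves as ligand at 50 nM, with BAZ2B at 50 nM in PBS pH 7.4 containing 0.01% Tween-20. Donor and acceptor beads are 10 ug/mL final.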
Each line names hits and unclear results; the compound was inactive in the other large screens. Calls come from the whole dose curve; as a rule, active = well fitted curve in the direction sought with a large enough effect; inconclusive = small, poorly fitted or top-dose-only effect, or another doubt; inactive = no such curve, though single readings can be large; an effect the other way counts as inactive or inconclusive.

Cc1cc(C(=O)O)c(C)n1-c1ccccc1	none
Cc1sc(C(C2C(=O)CC(C)(C)CC2=O)C2C(=O)CC(C)(C)CC2=O)cc1[N+](=O)[O-]	G9a block 7.94µM, JMJD2A Tudor inh 28.2µM, BAZ2B block 56.2µM
O=C(c1cnc(N2CCCCC2)c2ccccc12)N1CCN(c2cccc(Cl)c2)CC1	none
Cc1nccn1CCCNC(=O)C1CCC(=O)N(Cc2ccccc2F)C1 (stereo not given)	none (no result: G9a block)
CNC(=S)N(CCc1c(C)[nH]c2ccc(C)cc12)Cc1ccco1	G9a block 45µM, JMJD2A Tudor inh inconclusive, BAZ2B block 50µM
CC(=O)c1ccc(OC(=O)c2nc(-c3ccccc3)oc2C)cc1	G9a block 56µM, BAZ2B block inconclusive
S=C1NCCc2ccccc2C1c1ccccc1 (stereo not given)	G9a block inconclusive, HP1b chromo inh inconclusive, BAZ2B block 44.7µM
OCCNc1nc(Nc2ccc(O)cc2)nc2ccccc12	G9a block inconclusive, JMJD2A Tudor inh inconclusive, BAZ2B block inconclusive
O=C(NC(=S)Nc1ccc2cn[nH]c2c1)c1ccccc1	G9a block 44.7µM
CSc1ccc(CN2CCCCCC2)cc1	G9a block 11µM, HP1b chromo inh inconclusive, JMJD2A Tudor inh 5µM
O=C(CN1CCCCCC1)Nc1ccccc1F	G9a block 8.9µM, HP1b chromo inh inconclusive, JMJD2A Tudor inh 2.2µM, BAZ2B block 56µM
C/C(CC(=O)Nc1cc(C)ccn1)=N\NC(=O)c1cccc(C)c1	BAZ2B block 89µM
CCOc1ccc2c(c1)C(=O)c1cc(OCC(=O)O)ccc1-2	none (no result: G9a block)
CC1=Nc2ccc(C)cc2/C1=C/c1c(N)n2c(S(=O)(=O)C(C)C)nsc2nc1=O	G9a block 50µM
COc1cccc(Nc2ncccc2C(=O)NCc2ccccc2)c1	G9a block 8.9µM
Cc1cccc(C)c1OCc1n[nH]c(=S)n1-c1ccccc1	G9a block 2.5µM, JMJD2A Tudor inh inconclusive
CCOc1cc(C2C(C(C)=O)=C(O)C(=O)N2CCc2c[nH]c3ccccc23)ccc1O (stereo not given)	G9a block inconclusive
CCCN1CCC(=NNc2ccc(S(N)(=O)=O)cc2[N+](=O)[O-])CC1	G9a block 14.1µM
OC(CCN1CCCCC1)c1ccc(-c2ccccc2)cc1 (stereo not given)	GLS inhibitor inconclusive
COc1ccc(N2C3=C(CC4=C2CCCC4=O)C(=O)CCC3)cc1	G9a block inconclusive, JMJD2A Tudor inh 56µM
COCCCNC(=O)COc1ccc(Br)cc1Cl	none
CCOc1ccc(OCC(=O)OCC(=O)N2CCN(C(=O)c3ccco3)CC2)cc1	G9a block 32µM
CN(C)c1ccc(CN(C(=O)COc2ccccc2)C2CCS(=O)(=O)C2)cc1 (stereo not given)	G9a block inconclusive, BAZ2B block inconclusive
CCc1nnc(NC(=O)c2nc(S(C)(=O)=O)ncc2Cl)s1	G9a block 7.1µM, JMJD2A Tudor inh 10µM
C=CCSc1nc2sc3c(c2c(=O)n1-c1ccccc1)CCN(C)C3	BAZ2B block inconclusive
O=C(Cc1ccccc1F)Nc1ccccc1N1CCCC1	JMJD2A Tudor inh inconclusive
CC(CNC(=O)CCc1cn(Cc2ccccc2Cl)c2ccccc12)c1ccccc1 (stereo not given)	G9a block inconclusive, BAZ2B block inconclusive
Cc1cccc(C)c1NC(=O)Cn1c(=O)cc(C)c2c(C)nn(-c3cccc(Cl)c3C)c21	none
CCCCN(Cc1ccccc1)S(=O)(=O)c1ccc2c(c1)CC(C)N2C(=O)CC (stereo not given)	none (no result: BAZ2B block)
COc1ccc(C[C@@](C)(N)C(=O)O)cc1OC	none (no result: HP1b chromo inh, JMJD2A Tudor inh, BAZ2B block)
C/C(=N/Nc1nc(-c2ccccc2)cc(-c2ccccc2)n1)c1ccc(N)cc1	G9a block 11.2µM, BAZ2B block inconclusive (no result: HP1b chromo inh, JMJD2A Tudor inh, GLS inhibitor)
COc1cc(NS(=O)(=O)c2ccc3c(c2)CCCN3C(C)=O)cc(OC)c1OC	none
CCNc1ncc2nc(C)c(=O)n(Cc3cccc(OC)c3)c2n1	none (no result: HP1b chromo inh, JMJD2A Tudor inh, GLS inhibitor, BAZ2B block)
CCCCC(=Nc1ccc(N)cc1)C1=C(O)C(C(=O)OC)C(C)(C)CC1=O (stereo not given)	G9a block 1µM, JMJD2A Tudor inh inconclusive, BAZ2B block 56µM
CC[C@H](C)[C@@H]1NC(=O)[C@@H](CC(C)C)NC(=O)[C@H](C(C)C)NC(=O)[C@H]2CSSC[C@H](NC1=O)C(=O)N2	none (no result: G9a block, HP1b chromo inh, JMJD2A Tudor inh, BAZ2B block)
COc1cccc(C(=O)N2CCCCC2CCN2CCCCC2)c1 (stereo not given)	none
CN1CCN(C(=O)/C(=C/c2ccccc2)c2ccccc2)CC1	none
Cc1ccc(C)c(S(=O)(=O)NCC(c2ccco2)S(=O)(=O)c2ccc(F)cc2)c1 (stereo not given)	none
Cc1[nH]c(=S)c(C#N)c(C)c1CCC#N	G9a block 2.8µM, JMJD2A Tudor inh 20µM
CCCN1CCC(=NNc2ccc(S(=O)(=O)N(CC)CC)cc2[N+](=O)[O-])CC1	G9a block 35.5µM, HP1b chromo inh inconclusive, JMJD2A Tudor inh inconclusive, BAZ2B block inconclusive
COc1ccc(CC2(C)OC(c3ccc(C)c([N+](=O)[O-])c3)=NN2C(C)=O)cc1 (stereo not given)	G9a block inconclusive, HP1b chromo inh 71µM, JMJD2A Tudor inh 79µM
Cc1ccc(N2CCN(c3nc4ccc(C(=O)c5ccccc5)cc4n4cnnc34)CC2)c(C)c1	BAZ2B block inconclusive
CCC(C)NS(=O)(=O)c1ccc(S(=O)(=O)N2CCCC3(CCCCC3)C2)cc1 (stereo not given)	G9a block inconclusive
Cc1cc(COc2ccccc2O)on1	G9a block 70.8µM
Cc1ccc(C(=O)c2c(C)oc3c2C(=O)C(=O)c2ccccc2-3)cc1	G9a block inconclusive, HP1b chromo inh 17.8µM, JMJD2A Tudor inh 44.7µM, BAZ2B block 31.6µM
O=C(Nc1cccc(Oc2ccccc2)c1)C1Cc2c(-c3ccccc3)ccnc2O1 (stereo not given)	none (no result: G9a block, HP1b chromo inh, JMJD2A Tudor inh, BAZ2B block)
Cc1cc(C)c2c(=O)cc(C(=O)Nc3sc4c(c3C#N)CCCC4)oc2c1	none
Cc1ccc(NC(=O)NCCOCCn2c(=O)oc3ccccc32)c(C)c1	none
COc1ccccc1C(=O)NCc1nc2cccnc2n1Cc1ccc(F)cc1	none
Cc1ccc(C(=O)c2cc3c(cc2N)OCCO3)cc1	G9a block 28µM, JMJD2A Tudor inh 50µM, BAZ2B block 35µM
O=C(c1cccs1)N1CCN(c2nnc(-c3ccccc3)c3ccccc23)CC1	none
N#CC1=C(N)NC(SCC(=O)Nc2ccc(Br)cc2)=C(C#N)C12CCCCC2	G9a block 71µM, JMJD2A Tudor inh inconclusive, BAZ2B block inconclusive
COc1ccc(-c2ccc(N(C)C)cc2)cc1C1C2C=CCC(C)C2C(=O)N1Cc1ccccc1 (stereo not given)	JMJD2A Tudor inh 7.1µM (no result: G9a block, GLS inhibitor, BAZ2B block)
O=C(CN1C(=O)NC2(CCCC2)C1=O)NCCN1C(=O)S/C(=C\c2ccccc2F)C1=O	none
CC(=O)Nc1nnc(-c2ccc(Cl)s2)o1	G9a block 14µM
CC(C)n1c(-c2ccc(N(C)C)cc2)nc2ccccc21	G9a block 39.8µM, HP1b chromo inh inconclusive, JMJD2A Tudor inh 56.2µM, BAZ2B block 39.8µM
COC(=O)c1nc(NC(=O)c2cc(OC)c(OC)c(OC)c2)n[nH]1	G9a block 11µM, BAZ2B block inconclusive
O=C(CCCN1C(=O)/C(=C/c2ccccc2Cl)SC1=S)Nc1ccccn1	G9a block 12.6µM, HP1b chromo inh inconclusive, JMJD2A Tudor inh 17.8µM, BAZ2B block inconclusive
Cc1ccc2nc(-c3ccc(C)o3)c(Nc3ccc(Cl)cc3)n2c1	none (no result: G9a block, GLS inhibitor, BAZ2B block)
